Reference: article PMC7826789 (International Journal of Molecular Sciences, 2021)

How the values were obtained:
Details in all cases: Compound Concentration (nM):1000
FLT3(K663Q) = test system: FLT3(K663Q)
FLT3(N841I) = test system: FLT3(N841I)
FLT3(R834Q) = test system: FLT3(R834Q)
FLT3-autoinhibited = test system: FLT3-autoinhibited
FLT3 = test system: FLT3
FLT4 = test system: FLT4
FRK = test system: FRK
FYN = test system: FYN
GAK = test system: GAK
GCN2(Kin.Dom.2,S808G) = test system: T1, GCN2(Kin.Dom.2,S808G)
T1 construct: gene EIF2AK4

GRK1 = test system: GRK1
GRK2 = test system: T2, GRK2
T2 construct: gene ADRBK1

GRK3 = test system: T3, GRK3
T3 construct: gene ADRBK2

GRK4 = test system: GRK4
GRK7 = test system: GRK7
GSK3A = test system: GSK3A
GSK3B = test system: GSK3B
HASPIN = test system: T4, HASPIN
T4 construct: gene GSG2

HCK = test system: HCK
HIPK1 = test system: HIPK1
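Further: KINOMEscan scanMAX binding as percent activity remaining versus control; lower means stronger binding.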

SMILES	Percent Control (FLT3(K663Q)) [%]	Percent Control (FLT3(N841I)) [%]	Percent Control (FLT3(R834Q)) [%]	Percent Control (FLT3-autoinhibited) [%]	Percent Control (FLT3) [%]	Percent Control (FLT4) [%]	Percent Control (FRK) [%]	Percent Control (FYN) [%]	Percent Control (GAK) [%]	Percent Control (GCN2(Kin.Dom.2,S808G)) [%]	Percent Control (GRK1) [%]	Percent Control (GRK2) [%]	Percent Control (GRK3) [%]	Percent Control (GRK4) [%]	Percent Control (GRK7) [%]	Percent Control (GSK3A) [%]	Percent Control (GSK3B) [%]	Percent Control (HASPIN) [%]	Percent Control (HCK) [%]	Percent Control (HIPK1) [%]
COc1ccc2c(-c3ccnc(Nc4cccc(OC(F)(F)F)c4)n3)cnn2n1 [GW810372X]	30	55	73	86	23	100	100	100	66	85	97	100	98	100	100	34	97	72	100	0.7
COc1cc(N2CCN(C(C)C)CC2)ccc1Nc1nc(Nc2ccc(F)cc2C(=O)NC[C@@H](O)CO)c2cc[nH]c2n1 [GSK1392956A]	100	74	100	95	78	85	100	100	6.9	48	91	100	67	94	93	100	98	86	100	15
COc1ccccc1-c1cc(/C=C2\C(=O)Nc3ncc(Br)cc32)cc(Br)c1O [GW442130X]	100	85	87	100	100	96	100	93	83	79	100	100	100	100	63	100	100	100	100	66
CN1CCN(C(=O)c2ccc(NC(=O)Nc3ccc(N(C)c4ccnc(Nc5ccc(CS(C)(=O)=O)cc5)n4)cc3)cc2)CC1.Cl [GW830263A]	0	0	0	7.3	1.5	2	80	98	18	100	100	100	97	4.5	100	100	95	92	100	72
O=C(Nc1n[nH]c2nc(-c3ccc(O)cc3)c(Br)cc12)C1CC1 [SB-725317]	66	100	72	96	64	84	100	100	81	96	100	100	100	100	100	7.5	0.5	100	100	22
CCS(=O)(=O)c1ccc(OC)c(Nc2ncc(-c3cccc(OC)c3)o2)c1 [GW580509X]	10	0	18	40	5.9	13	39	48	38	82	100	100	100	100	100	91	85	83	49	42
C/C(Nc1ccc(S(N)(=O)=O)cc1)=C1/C(=O)Nc2ccccc21 [GW335962X]	60	83	40	7.7	56	100	96	90	61	100	85	98	100	100	97	90	97	33	79	79
Cl.c1ccc(Cc2nc3ccc(Nc4ncnc5ccccc45)cc3[nH]2)cc1 [GR269666A]	90	100	100	86	72	100	100	100	100	100	100	100	100	91	100	100	99	88	100	100
Cl.O=C(O[C@H]1CN[C@H](C#Cc2cc3ncnc(Nc4ccc5c(cnn5Cc5ccccc5)c4)c3s2)C1)N1CCOCC1 [GSK200398A]	66	100	92	89	77	100	90	81	88	44	86	100	80	100	84	93	90	93	100	91
COc1cc2ncn(-c3cc(O[C@H](C)c4ccccc4Cl)c(C(N)=O)s3)c2cc1OC [GSK237701A]	6.5	3.3	14	95	21	9.4	100	100	17	31	100	95	97	18	99	85	97	94	64	68
NS(=O)(=O)c1ccc(N/N=C2\C(=O)Nc3ccc(C(=O)NCc4ccncc4)cc32)cc1 [GW300657X]	92	50	68	74	82	77	100	96	66	100	69	86	76	100	83	27	35	54	100	19
COc1cc(/C=N/Nc2ncnc3[nH]ncc23)ccc1O [GW578748X]	75	100	56	84	71	100	100	92	13	18	83	100	78	100	100	34	78	0.2	64	24
COc1ccc2[nH]c3c4[nH]c5ccc(OC)cc5c4c4c(c3c2c1)C(=O)NC4=O [GW296115X]	9.7	0	6.3	53	28	71	88	84	0.3	74	95	88	70	100	64	100	68	76	74	56
CCS(=O)(=O)c1ccc(OC)c(Nc2ncc(-c3cccc(F)c3)o2)c1 [GW621970X]	7.9	56	29	7.9	5	5	16	26	63	71	100	100	100	100	100	94	91	79	32	82
Cl.O=S1CCN(Cc2ccc(-c3ccc4ncnc(Nc5ccc(OCc6ccccc6)c(F)c5)c4c3)o2)CC1 [GW576924A]	93	100	100	87	90	100	100	100	100	100	98	100	100	100	100	100	100	96	100	100
CC(C)COC(=O)c1ccc2c(c1)/C(=C/Nc1ccc(S(N)(=O)=O)cc1)C(=O)N2 [GW416981X]	42	11	18	45	42	100	100	98	40	96	86	100	100	43	100	45	71	18	100	88
CCn1c(-c2nonc2N)nc2c(C#CC(C)(C)O)nc(OCCNC)cc21.Cl [GSK949675]	100	100	78	100	100	75	100	100	100	89	77	100	100	100	69	18	55	100	100	42
NS(=O)(=O)c1ccc(N/N=C2\C(=O)Nc3ccc(Cl)cc32)cc1 [GW280670X]	18	100	68	15	21	100	100	100	100	100	100	100	100	100	100	54	91	97	100	98
COc1cccc(-c2c[nH]c3c(N/N=C/c4ccncc4)ncnc23)c1 [GW814408X]	76	12	19	66	26	90	100	66	11	8.3	100	100	100	62	100	0	1	51	91	29
NS(=O)(=O)c1ccc(N/N=C2\C(=O)Nc3ccc(-c4cnco4)cc32)cc1 [GW276655]	79	70	42	61	100	67	81	81	70	89	87	94	100	39	81	15	80	0.3	95	35
